Tb PFK inh = inhibitors of T. brucei phosphofructokinase; O15648; Potency, µM (titrated, usually from 57.5 µM), hits mostly inhibitors; AID 485367; T. brucei PFK, ADP-Glo luminescence; actives 0.17% (n = 330,000); active = well fitted inhibition curve with a large enough effect; inconclusive = small, poorly fitted or top-dose-only effect, or effect the other way; note: nearly all actives have a fitted effect of over 60% in size
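ADP-Glo luminescence quantified ADP after 45 min at room temperature, with 1.25 nM T. brucei PFK, 0.1 mM ATP and 0.5 mM fructose-6-phosphate in pH 8.0 TEA buffer. qHTS titrations up to 57 µM; curves classified by quality.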
KCNH2 3.1 block = blocks the human KCNH2 3.1 channel isoform; U2OS KCNH2 3.1, thallium flux FluxOr; hits give low values; activity change, % (tested at about 1.8 µM); actives 0.95% (n = 340,000); AID 720553;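 active = maximum activity change below -70%; inconclusive = maximum activity change from -70% to -50%; inactive = maximum activity change above -50%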;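 note: thallium influx rate constant from kinetic fluorescence after stimulation buffer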
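U2OS cells transduced with KCNH2 3.1 mutant virus (1.77 x 10^8 /mL, 4 h), plated overnight at 37 C, loaded 45 min with FluxOr dye plus Red40 quencher. Thallium flux rate constant from kinetic reads after stimulation buffer, normalised to controls.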
hERG WT inh = inhibitors of human wildtype KCNH2 potassium channel | Q12809 | U2OS, BacMam KCNH2, thallium flux FluxOr; hits give low values | activity change, % at 1.84 µM | actives 0.37% (n = 340,000);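 active = maximum activity change below -70%; inconclusive = maximum activity change between -70% and -50%; inactive = maximum activity change above -50%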
Target sequence (Q12809 whole entry, looked up): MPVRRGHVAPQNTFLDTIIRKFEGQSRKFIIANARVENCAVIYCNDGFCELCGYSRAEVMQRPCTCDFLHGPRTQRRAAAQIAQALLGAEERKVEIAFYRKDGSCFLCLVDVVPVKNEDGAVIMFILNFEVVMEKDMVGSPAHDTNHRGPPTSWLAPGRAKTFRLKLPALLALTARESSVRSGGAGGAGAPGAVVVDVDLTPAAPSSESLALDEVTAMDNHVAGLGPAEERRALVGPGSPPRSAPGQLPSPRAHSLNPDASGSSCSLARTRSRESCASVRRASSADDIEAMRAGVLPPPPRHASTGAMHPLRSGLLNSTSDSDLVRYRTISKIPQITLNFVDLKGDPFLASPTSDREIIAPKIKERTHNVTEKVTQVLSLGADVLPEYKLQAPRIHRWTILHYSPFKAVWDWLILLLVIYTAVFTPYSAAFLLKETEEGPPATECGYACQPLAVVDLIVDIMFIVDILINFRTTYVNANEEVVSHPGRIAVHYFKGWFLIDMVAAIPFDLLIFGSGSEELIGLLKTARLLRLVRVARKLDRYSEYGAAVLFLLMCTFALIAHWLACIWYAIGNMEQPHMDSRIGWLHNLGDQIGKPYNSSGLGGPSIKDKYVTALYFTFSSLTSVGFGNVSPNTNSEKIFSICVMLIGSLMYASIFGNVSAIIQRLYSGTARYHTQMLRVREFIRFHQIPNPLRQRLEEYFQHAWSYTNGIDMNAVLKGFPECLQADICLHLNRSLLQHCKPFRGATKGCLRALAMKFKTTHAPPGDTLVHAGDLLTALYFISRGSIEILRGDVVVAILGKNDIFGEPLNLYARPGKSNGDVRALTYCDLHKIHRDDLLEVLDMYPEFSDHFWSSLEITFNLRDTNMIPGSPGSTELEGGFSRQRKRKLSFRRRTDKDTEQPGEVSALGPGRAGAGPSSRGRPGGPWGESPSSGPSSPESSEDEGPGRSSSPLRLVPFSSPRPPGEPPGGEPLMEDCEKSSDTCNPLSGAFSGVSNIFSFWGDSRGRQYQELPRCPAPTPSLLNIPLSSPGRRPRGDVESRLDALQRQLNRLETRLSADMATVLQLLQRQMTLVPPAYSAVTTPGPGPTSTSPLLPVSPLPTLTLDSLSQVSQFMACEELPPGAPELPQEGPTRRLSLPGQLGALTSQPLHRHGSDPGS
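U2OS cells were transduced with wild-type KCNH2 virus (2.03 x 10^8 / mL) for 4 h at room temperature, then cultured overnight at 37 C. Thallium flux was read with FluxOr dye. Rate constants were normalized to DMSO controls.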
TSG101-PTAP inh = blocks PTAP/TSG101 interaction to inhibit HIV-1 budding. Q99816. Fluorescence polarization, FITC-PTAP peptide / Tsg101 binding. Potency, µM (doses to about 115 µM), hits mostly inhibitors. 340,000 tested, under 10 active. AID 493005; active = well fitted inhibition curve with a large enough effect in the main read-out, with a control signal flat, not every such curve was filed as active; inconclusive = small, poorly fitted or top-dose-only effect, or effect the other way, or a change in a side signal; inactive = no such curve, though single readings can be large or run the other way
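Steps: Tsg101 binding domain dispensed (10 uM final), compounds pinned in DMSO, FITC-labeled PTAP-motif peptide added (50 nM final); after 20 min binding at room temperature, polarization measured.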
Hits are given with their value; . = inactive; ? = inconclusive; / = no result given. Rows were chosen to be rich in hits. Some 1.2% of all compounds tested hit in one or more screens of this group.

SMILES	Tb PFK inh	KCNH2 3.1 block	hERG WT inh	TSG101-PTAP inh
CCOc1cc(/C=C(\CC(=O)O)c2nc3ccccc3s2)ccc1OC	.	.	.	.
CCC(=O)OCCNc1cc(Sc2nc3ccccc3s2)c2nonc2c1[N+](=O)[O-]	2.7µM	.	.	.
Cc1ccc(O)c(NC(=O)CSc2ccc(Cl)cc2)c1	.	-105	.	.
CN(C)C1=NCCN1CCCC1CCCCC1	.	.	.	.
COCCNc1nc(SCC(=O)N2CCN(c3ccccc3OC)CC2)nc2ccccc12	.	-120	.	.
Cc1ccc(NC(=O)CSc2nc(=O)n(CCCN3CCOCC3)c3c2CCCC3)cc1	.	.	.	.
Clc1cccc(-c2ccc(-c3nc4ccccn4c3NCc3ccccc3)cc2)c1	.	.	.	.
COc1ccc(C[C@H]2CN3C(=NC[C@H]3Cc3ccccc3)N2CCNC(=O)CCC2CCCCC2)cc1	.	?	-107	.
Cc1cc(NCCCN2CCOCC2)n2ncc(-c3ccc(Cl)cc3)c2n1	.	.	.	.
O=[N+]([O-])c1cccnc1Oc1ccc(C2SCCS2)cc1	.	.	-153.4	.
CCC(C)Sc1cc(-c2nc3ccc(C)cn3c2NCc2ccccc2)ccc1OC (stereo not drawn)	/	-102	?	.
COc1ccc(C2=Nc3ccc(C)cc3C(c3ccccc3)N2CC(=O)NN)cc1 (stereo not drawn)	.	-190	.	.
COc1ccc(C2CC(c3ccc(Cl)cc3)Nc3nc(NC(=O)c4ccco4)nn32)cc1 (stereo not drawn)	.	-71.4	.	.
CN(CCOc1ccc(Cl)cc1)C(=O)Cc1ccc(S(=O)(=O)N2CCOCC2)s1	.	.	.	.
COc1ccc2c(CN3CCN(Cc4ccccc4)CC3)cc(=O)oc2c1	/	-107.7	-78.8	/
CC(=O)c1cccc(NC(=O)CN2C(=O)NC(C)(c3ccc4c(c3)OCCCO4)C2=O)c1 (stereo not drawn)	.	.	.	.
Cc1cccc(N2CCN(C(=O)Cc3ccccc3[N+](=O)[O-])CC2)c1C	.	.	.	.
COc1ccc(C(=O)NC(=S)NNC(=O)c2ccccc2O)cc1	.	-82.7	.	.
COc1ccc(OC)c(NC2c3ncccc3C(=O)N2Cc2ccco2)c1 (stereo not drawn)	.	-80.0	.	.
Cc1ccc(S(=O)(=O)Nc2cc(-c3ccc(Cl)cc3)nn2C)cc1	.	-174	.	.
O=C(/C=C/c1ccc(OC(F)F)cc1)Nc1cccc(S(=O)(=O)N2CCOCC2)c1	.	-72	.	.
COC(=O)c1c(C)c[nH]c1C	.	.	.	.
Nc1nonc1-n1nnc(C(=O)N/N=C/c2ccc(OCc3ccccc3F)cc2)c1CN1CCCCC1	.	-100	.	.
Cc1ccc(NC(=O)CCN2CCN(C/C=C/c3ccccc3)CC2)cc1C	.	-96	.	.
O=C(CCN1CCN(C/C=C/c2ccccc2)CC1)Nc1ccc(Cl)cc1	.	-99	.	.
SMILES	Tb PFK inh	KCNH2 3.1 block	hERG WT inh	TSG101-PTAP inh
Cc1ccc(S(=O)(=O)Nc2cc(-c3ccccc3)nn2C)cc1	.	.	.	.
O=[N+]([O-])c1ccc(OCCN2CCNCC2)cc1	.	-74.1	.	.
NNC(=O)CN1C(c2cccc(Cl)c2)=Nc2ccc(Br)cc2C1c1ccccc1 (stereo not drawn)	.	.	.	.
CCn1c(O)c(N=NC(=O)CNC(=O)/C=C/c2ccccc2)c2ccccc21	.	.	.	.
Cc1ccc(S(=O)(=O)N2CCOC2CNC(=O)C(=O)NCC(C)C)cc1 (stereo not drawn)	.	.	.	.
COc1ccc(C[C@H]2CN3C(=NC[C@@H]3Cc3ccccc3)N2C[C@H](C)NC(=O)CCC2CCCCC2)cc1	.	/	/	/
O=C(COC(=O)/C=C/c1ccc(OC(F)F)cc1)Nc1ccc(S(=O)(=O)N2CCCC2)cc1	.	.	.	.
Cc1cc(N2CCOCC2)nc2ccc(NC(=S)NCCC(C)C)cc12	.	-88	.	.
CC(C)(C)C(=O)Nc1ccc(C(=O)Nc2cccc(Oc3ccc(C(=O)O)c(C(=O)O)c3)c2)cc1	21µM	.	.	.
Cc1ccc(C)c(N2CCN(C(=S)Nc3ccc4nc(N5CCOCC5)cc(C)c4c3)CC2)c1	.	-85	-77	.
Cc1ccc(CNC(=O)CN2CCC(C(N)=O)CC2)cc1	.	.	.	.
COc1ccc(C(CCNCc2ccc(N(C)C)cc2)c2ccccc2)cc1 (stereo not drawn)	.	-85.0	.	.
COc1ccc(CNC(=O)C[C@H]2C[C@H](C(=O)N3CCCCC3)[C@@]3(CCc4ccccc4)c4[nH]c5ccc(Cl)cc5c4CCN3C2=O)cc1OC	.	.	.	.
Cc1nn(C(=O)c2nn(C)cc2[N+](=O)[O-])c(C)c1Cl	.	.	.	.
CC(C)(C)c1ccc(-c2nnc(SCC(=O)NC3CC3)o2)cc1	.	.	.	.
COc1ccc(NC(=O)CN2CCN(CC(=O)Nc3ccc4c(c3)OCO4)CC2)cc1	.	/	-79	.
CCN(Cc1ccccc1)C(=O)Cn1c(=O)n(CC(=O)N2CCCCC2)c(=O)c2sccc21	.	.	.	.
Cc1ccccc1NC(=O)c1cc[n+]([O-])cc1	.	.	.	.
COc1ccc(/C=N/NC(=O)c2ccc(Cl)c(S(N)(=O)=O)c2)cc1OCC(N)=O	.	.	.	.
Clc1nc2ccccc2cc1-c1nnn(-c2ccccc2Br)n1	/	.	-73.2	.
COc1cccc(OCCn2ccnc2)c1	?	.	.	.
CCOC(=O)c1ccccc1NC(=O)COC(=O)C1CCCC1	.	.	-104	.
CCCCNC(=S)N(Cc1c(C)noc1C)c1ccccc1	.	-117	.	.
CCOC(=O)C1(Cc2ccccc2C(F)(F)F)CCN(C(C)CCn2cccn2)CC1 (stereo not drawn)	.	-85	.	.
O=C(N/N=C/c1ccccn1)c1cc(C2CC2)[nH]n1	.	-92	.	.
SMILES	Tb PFK inh	KCNH2 3.1 block	hERG WT inh	TSG101-PTAP inh
Cc1cc(N2CCOCC2)nc2ccc(NC(=S)N3CCN(c4ccccc4)CC3)cc12	.	.	.	.
CCOC(=O)CC(=O)CSCC(=O)Nc1ccc(C)cc1	.	-75.2	.	.
CCCCCCSc1ccc(-c2nc3ccc(C)cn3c2NCc2ccccc2)cc1OC	.	-91	.	.
O=C(NC1CCN(Cc2ccccc2)CC1)c1ccccc1	.	.	.	.
Cc1ccc2[nH]c(=O)c(CN(Cc3ccc4c(c3)OCO4)Cc3nnnn3C3CCCC3)cc2c1	/	-128	.	.
CCCCN(C)C(=O)c1nc2ccccn2c1CN1CCN(c2ncccn2)CC1	.	.	.	.
COc1ccccc1NC(=O)CN1CCN(CC(=O)Nc2ccc3c(c2)OCO3)CC1	.	.	.	.
O=C(NC(=S)Nc1ccc(N2CCOCC2)cc1)c1cccc(Cl)c1Cl	.	.	.	.

Compound activity from PubChem.
